Data on 19 compounds can be found in the supplement of paper PMC11219838.

For this assay, the system named is Caenorhabditis elegans L1 (N2). The experiment in a line: survival and reproduction score of C. elegans L1 (0: 0-10 living worms, 1: 11-20, 2: 21-50, 3: >50, 4: overgrown) (score 0-4); higher = more worms, less nematicidal, active = 1 or less; extreme values may be limits of the assay. To be noted: 60 µM; 6 days; temperature: 20 °C. In a few lines:
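Synchronized C. elegans N2 L1s (about 20 per well) were grown in 96-well plates in liquid NGM with E. coli HB101 and compound at 60 µM final (0.6% v/v DMSO), shaken sealed at 200 rpm and 20 °C for 6 days. The ordinal score for survival and reproduction counted living worms per well under a dissection microscope. The scale ran 0 (0–10 worms) to 4 (overgrown, starved), averaged over two biological replicates.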
`Cn1c(SCc2ccc(Cl)cc2)nnc1-c1ccco1`: the “survival and reproduction score” value was 4 (inactive).

As for `COc1ccc(-c2nnc(SCC(=O)Nc3ccccc3F)o2)cc1`, the “survival and reproduction score” value was 4 (inactive). For `Clc1ccc(CSc2nnc(-c3ccccc3)o2)c(Cl)c1` the value was 4 (inactive); for `CN(C)c1ccc(-c2nnc(SCc3ccccc3)o2)cc1`, 4 (inactive); for `CCCc1nnc(CSc2nnc(-c3ccc(Cl)cc3)o2)o1`, 1 (active). For `O=C(CSc1nnc(-c2ccccc2)o1)NCc1ccccc1`, the “survival and reproduction score” value was 4 (inactive). Consider `Cc1ccc(OCc2nc(-c3cccnc3)no2)c(Br)c1`, for which the “survival and reproduction score” value was 4 (inactive).

Consider `Cc1cc(OCc2nc(-c3cccnc3)no2)cc(C)c1Br`, for which the “survival and reproduction score” value is 4 (inactive).

As for `O=C(CSc1nnc(-c2ccccc2)o1)Nc1ccc(F)cc1F`, the “survival and reproduction score” value was 4 (inactive).

Consider `Clc1ccc(OCc2ccccc2)c(-c2nc(-c3cccnc3)no2)c1`, for which the “survival and reproduction score” value was 4 (inactive).

`Cc1ccccc1-c1nc(-c2ccc3c(c2)OCO3)no1`: the “survival and reproduction score” value is 2.5 (inactive). `O=C(CSc1nnc(-c2ccccc2)o1)Nc1ccccc1C(F)(F)F`: the “survival and reproduction score” value was 4 (inactive).

For the compound `CNC(=O)c1ccccc1-c1nc(-c2ccc(F)cc2)no1`, the “survival and reproduction score” value was 4 (inactive). On to `O=C(CSc1nnc(-c2ccncc2)o1)Nc1ccc(Cl)cc1Cl`, for which the “survival and reproduction score” value is 4 (inactive). Regarding `COc1ccc(C(=O)Nc2ccc(-c3nnc(SCc4ccccc4)o3)cc2)cc1`, the “survival and reproduction score” value was 4 (inactive). As for `c1ccc2c(-c3nc(-c4ccncc4)no3)cccc2c1`, the figure is 4 (inactive); as for `CCNC(=O)c1ccccc1-c1nc(-c2ccc(OC)cc2)no1`, 4 (inactive); as for `Cc1ccc(SCc2nc(-c3cccnc3)no2)cc1`, 1.5 (inactive). With `COc1ccccc1-c1nc(-c2ccccc2)no1`, the “survival and reproduction score” value was 4 (inactive).
